Experimental data: PubChem BioAssay AID1159580 (chemical genetic matrix, 2015)
Where “and” joins values, the source holds several entries; their conditions need not be identical. Equal values may be shown once. Among all 5,500 compounds or so, about 2,000 (36%) were called active. Another 18% or so got no clear call; they are omitted. Cut-off read from the data, not from the text of the source: active = normalized growth mostly below about 0.91 (no sharp cut-off); inconclusive = no clear call, values can overlap the other calls; inactive = mostly above about 0.92. Some of the results follow.

Assay: chemical genetic growth profiling, strain panel (AID 1159580);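 note: tested at 20 µM; growth read once vehicle control cultures reached saturation at 30 °C; 1 = growth at the plate median or of vehicle wells; lower values mean less growth of the strain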
Details: growth OD

Measured: normalized growth

O=C1CCC(N2C(=O)c3ccccc3C2=O)C(=O)N1 (stereo unspecified)
inactive: S. cerevisiae deletion strains, locus YJR075W, strain HOC1, stronger effect = lower value 0.972 and 1.02 | S. cerevisiae deletion strains, locus YKL009W, strain mrt4, stronger effect = lower value 1.03 | S. cerevisiae deletion strains, locus YKL068W, stronger effect = lower value 0.997 | S. cerevisiae deletion strains, locus YKL085W, strain MDH1 (second series), stronger effect = lower value 1.03 | S. cerevisiae deletion strains, locus YKL085W, strain MDH1, stronger effect = lower value 1.03 | S. cerevisiae deletion strains, locus YKL160W, strain elf1, stronger effect = lower value 1 | S. cerevisiae deletion strains, locus YKL190W, strain CNB1, stronger effect = lower value 1.02 | S. cerevisiae deletion strains, locus YKR001C, strain vps1, stronger effect = lower value 0.969 | S. cerevisiae deletion strains, locus YKR026C, strain gcn3, stronger effect = lower value 1.02 | S. cerevisiae deletion strains, locus YKR091W, strain srl3, stronger effect = lower value 1.02 | S. cerevisiae deletion strains, locus YLL001W, strain dnm1, stronger effect = lower value 1.04 | S. cerevisiae deletion strains, locus YLL026W, stronger effect = lower value 1.01 | S. cerevisiae deletion strains, locus YLL041C, strain sdh2, stronger effect = lower value 1.03 | S. cerevisiae deletion strains, locus YLR027C, strain aat2, stronger effect = lower value 1 | S. cerevisiae deletion strains, locus YLR039C, strain RIC1, stronger effect = lower value 1.03 | S. cerevisiae deletion strains, locus YLR058C, strain SHM2, stronger effect = lower value 1.01 | S. cerevisiae deletion strains, locus YLR102C, strain apc9, stronger effect = lower value 0.991 | S. cerevisiae deletion strains, locus YLR113W, strain HOG1, stronger effect = lower value 0.971 | S. cerevisiae deletion strains, locus YLR221C, strain rsa3, stronger effect = lower value 1.03 | S. cerevisiae deletion strains, locus YLR258W, strain gsy2, stronger effect = lower value 1.02 | S. cerevisiae deletion strains, locus YLR262C, strain YPT6 (second series), stronger effect = lower value 1.02 | S. cerevisiae deletion strains, locus YLR262C, strain YPT6, stronger effect = lower value 1.05 | S. cerevisiae deletion strains, locus YLR268W, strain sec22, stronger effect = lower value 0.985 | S. cerevisiae deletion strains, locus YLR320W, strain mms22, stronger effect = lower value 1.03 | S. cerevisiae deletion strains, locus YLR330W, strain CHS5, stronger effect = lower value 1 | S. cerevisiae deletion strains, locus YLR342W, strain FKS1 (second series), stronger effect = lower value 0.991 | S. cerevisiae deletion strains, locus YLR342W, strain FKS1, stronger effect = lower value 1.01 | S. cerevisiae deletion strains, locus YLR357W, strain rsc2, stronger effect = lower value 0.997 | S. cerevisiae deletion strains, locus YLR370C, strain arc18, stronger effect = lower value 1.03 | S. cerevisiae deletion strains, locus YLR371W, strain rom2, stronger effect = lower value 0.983 | S. cerevisiae deletion strains, locus YLR384C, strain iki3, stronger effect = lower value 1.03 | S. cerevisiae deletion strains, locus YLR418C, strain cdc73, stronger effect = lower value 0.977 | S. cerevisiae deletion strains, locus YML016C, strain PPZ1, stronger effect = lower value 1.01 | S. cerevisiae deletion strains, locus YML032C, strain rad52, stronger effect = lower value 0.979 | S. cerevisiae deletion strains, locus YML120C, strain ndi1, stronger effect = lower value 1.04 | S. cerevisiae deletion strains, locus YML124C, strain tub3, stronger effect = lower value 0.988 | S. cerevisiae deletion strains, locus YMR058W, strain fet3, stronger effect = lower value 1.02 | S. cerevisiae deletion strains, locus YMR078C, strain ctf18, stronger effect = lower value 0.998 | S. cerevisiae deletion strains, locus YMR125W, strain sto1, stronger effect = lower value 1.01 | S. cerevisiae deletion strains, locus YMR129W, stronger effect = lower value 1.02 | S. cerevisiae deletion strains, locus YMR205C, strain PFK2, stronger effect = lower value 1.01 | S. cerevisiae deletion strains, locus YMR223W, strain ubp8, stronger effect = lower value 0.981 | S. cerevisiae deletion strains, locus YMR231W, strain pep5, stronger effect = lower value 1.01 | S. cerevisiae deletion strains, locus YMR263W, strain SAP30, stronger effect = lower value 1.02 and 1 | S. cerevisiae deletion strains, locus YMR307W, strain GAS1, stronger effect = lower value 1.01 and 0.996 | S. cerevisiae deletion strains, locus YNL067W, strain RPL9B, stronger effect = lower value 1.02 | S. cerevisiae deletion strains, locus YNL071W, strain lat1, stronger effect = lower value 1.03 | S. cerevisiae deletion strains, locus YNL128W, strain TEP1, stronger effect = lower value 1.02 | S. cerevisiae deletion strains, locus YNL153C, strain GIM3, stronger effect = lower value 1.02 | S. cerevisiae deletion strains, locus YNL175C, strain NOP13, stronger effect = lower value 0.997 | S. cerevisiae deletion strains, locus YNL183C, strain NPR1, stronger effect = lower value 0.927 | S. cerevisiae deletion strains, locus YNL197C, strain WHI3, stronger effect = lower value 0.986 | S. cerevisiae deletion strains, locus YNL209W, strain ssb2, stronger effect = lower value 1.02 | S. cerevisiae deletion strains, locus YNL224C, strain SQS1, stronger effect = lower value 0.991 | S. cerevisiae deletion strains, locus YNL233W, strain BNI4, stronger effect = lower value 1.02 | S. cerevisiae deletion strains, locus YNL248C, strain rpa49, stronger effect = lower value 0.957 | S. cerevisiae deletion strains, locus YNL250W, strain rad50, stronger effect = lower value 1 | S. cerevisiae deletion strains, locus YNL271C, strain bni1, stronger effect = lower value 0.986 | S. cerevisiae deletion strains, locus YNL298W, strain CLA4, stronger effect = lower value 1 | S. cerevisiae deletion strains, locus YNL307C, strain MCK1, stronger effect = lower value 0.987 | S. cerevisiae deletion strains, locus YNL322C, strain KRE1 (second series), stronger effect = lower value 1.02 | S. cerevisiae deletion strains, locus YNL322C, strain KRE1, stronger effect = lower value 1.01 | S. cerevisiae deletion strains, locus YNR049C, strain mso1, stronger effect = lower value 1.01 | S. cerevisiae deletion strains, locus YNR052C, strain pop2, stronger effect = lower value 0.991 | S. cerevisiae deletion strains, locus YOL006C, strain TOP1, stronger effect = lower value 1.01 | S. cerevisiae deletion strains, locus YOL012C, strain htz1 0.819 | S. cerevisiae deletion strains, locus YOL147C, strain pex11, stronger effect = lower value 0.989 | S. cerevisiae deletion strains, locus YOR001W, strain rrp6, stronger effect = lower value 1.01 | S. cerevisiae deletion strains, locus YOR061W, strain CKA2, stronger effect = lower value 1.02 | S. cerevisiae deletion strains, locus YOR069W, strain VPS5, stronger effect = lower value 1.01 | S. cerevisiae deletion strains, locus YOR070C, strain gyp1, stronger effect = lower value 1.02 | S. cerevisiae deletion strains, locus YOR080W, strain dia2, stronger effect = lower value 1.02 | S. cerevisiae deletion strains, locus YOR083W, strain WHI5 (second series), stronger effect = lower value 1.01 | S. cerevisiae deletion strains, locus YOR083W, strain WHI5, stronger effect = lower value 1.01 | S. cerevisiae deletion strains, locus YOR106W, strain vam3, stronger effect = lower value 1.01 | S. cerevisiae deletion strains, locus YOR136W, strain idh2, stronger effect = lower value 0.981 | S. cerevisiae deletion strains, locus YOR144C, strain elg1, stronger effect = lower value 0.998 | S. cerevisiae deletion strains, locus YOR184W, strain ser1, stronger effect = lower value 0.981 | S. cerevisiae deletion strains, locus YOR231W, strain MKK1, stronger effect = lower value 0.976 | S. cerevisiae deletion strains, locus YOR265W, strain rbl2, stronger effect = lower value 1.01 | S. cerevisiae deletion strains, locus YOR270C, strain vph1, stronger effect = lower value 1.04 | S. cerevisiae deletion strains, locus YOR290C, strain snf2, stronger effect = lower value 1.01 | S. cerevisiae deletion strains, locus YOR316C, strain cot1, stronger effect = lower value 0.997 | S. cerevisiae deletion strains, locus YPL051W, strain arl3, stronger effect = lower value 1 | S. cerevisiae deletion strains, locus YPL055C, strain LGE1, stronger effect = lower value 1.05 | S. cerevisiae deletion strains, locus YPL078C, strain atp4, stronger effect = lower value 1.01 | S. cerevisiae deletion strains, locus YPL106C, strain sse1, stronger effect = lower value 1.03 | S. cerevisiae deletion strains, locus YPL240C, strain hsp82, stronger effect = lower value 1.02 | S. cerevisiae deletion strains, locus YPL241C, strain CIN2, stronger effect = lower value 1.01 | S. cerevisiae deletion strains, locus YPL256C, strain CLN2, stronger effect = lower value 0.968 | S. cerevisiae deletion strains, locus YPR119W, strain clb2, stronger effect = lower value 0.979 | S. cerevisiae deletion strains, locus YPR141C, strain kar3, stronger effect = lower value 0.988 | S. cerevisiae deletion strains, locus YPR163C, strain tif3, stronger effect = lower value 0.998 | S. cerevisiae deletion strains, locus YPR167C, strain met16, stronger effect = lower value 0.99 | S. cerevisiae deletion strains, strain wtn01, stronger effect = lower value 0.983 | S. cerevisiae strains, strain wild type, stronger effect = lower value 1.01
